Pf growth 96h: P. falciparum growth inhibition at 96 hours | P. falciparum luciferase reporter growth, 96 h | Potency, µM (doses to about 28.7 µM), usual class: inhibitors | actives 6.9% (n = 320,000)
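P. falciparum expressing integrated firefly luciferase grown in erythrocytes (2% hematocrit, 0.05% parasitemia final) with compounds for 96 hours at 37 C, 5% CO2. Growth inhibition read as loss of luminescence after adding luciferase detection reagent.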
HCMV inh: inhibitors of human cytomegalovirus; HFF cells, HCMV-luciferase reporter, 72 h; hits give low values; activity change, negative = inhibition, % at 57.5 µM; actives 4.5% (n = 410,000); in the data active = activity change below about -60%; inconclusive = no clear call, values can overlap the other calls; inactive = above about -39%
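After 16 h attachment at 37C, HFF cells received test compound and HCMV-luciferase (1 PFU/cell); reporter luminescence read 72 h later, data normalized against buffer-only and known inhibitor Salinomycin.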
CHX counter: counter-screen for Shiga toxin inhibitors: cycloheximide protein synthesis inhibition | AID 2314 | cell reporter, cycloheximide protein synthesis inhibition counterscreen | max response, % | actives 12% (n = 300,000); in the data active = max response mostly above about 13%, no sharp cut-off; inactive = mostly below about 14%; note: read at 38.3 µM for the half of the compounds with a filed dose
Shiga toxin inh: blocks Shiga toxin action in Vero cells; Vero cells, Shiga toxin protein synthesis inhibition reporter; actives 9.2% (n = 290,000); inhibition, % at 38.7 µM; in the data active = inhibition mostly above about 28%, no sharp cut-off; inactive = mostly below about 43%
HCV inhibitor: inhibitors of hepatitis C virus infection; Huh7.5.1 HCVcc-Cre infection, luciferase reporter, 44 h; Potency, µM (highest dose often 41.8 µM), most hits filed as inhibitors; actives 3.4% (n = 340,000)
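Luciferase read-out (15 sec integration) after a 15 min room-temperature substrate step quantifies HCVcc-Cre infection. Cells, 1,000 per well, had compound added 4 h post-plating, then virus at ~0.5 moi, and were cultured 44 h.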
Pf growth 48h: inhibits P. falciparum growth in the first generation, 48 h; P. falciparum luciferase growth in erythrocytes, 48 h; Potency, µM (top dose mostly 28.7 µM), most hits filed as inhibitors; actives 5.9% (n = 310,000); AID 504832
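Compounds are pin-transferred into medium, infected erythrocytes (2% hematocrit, 0.1% parasitemia final) are added, and plates sit one parasite generation at 37 C in 5% CO2. Detection reagent is then added and luminescence measured.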
Each line names hits and unclear results; the compound was inactive in the other large screens; ! = repeats disagree. Sampled rows, rich in hits. Any-hit rate of the full collection: about 21%. Unless noted, calls come from the whole dose curve; as a rule, active = well fitted inhibition curve with a large enough effect; inconclusive = small, poorly fitted or top-dose-only effect, or another doubt; inactive = no such curve, though single readings can be large or run the other way.

COc1cccc(NC(=O)c2ccc(N3C(=O)C4CC=CCC4C3=O)cc2)c1 (centres undefined)	HCV inhibitor inconclusive (no result: Pf growth 96h, CHX counter, Shiga toxin inh, Pf growth 48h)
CC1CN(C(=O)CCC(=O)N2CCCCC2)c2ccccc2O1 (centres undefined)	none
Cc1ccccc1/C(N)=N/OC(=O)c1ccc(F)cc1	Pf growth 96h inconclusive, HCMV inh -90.2, CHX counter 47.2, Shiga toxin inh 107.2, HCV inhibitor inconclusive
CN=C1SC(CC(=O)Nc2sc(C)c(C)c2C(=O)OC)C(=O)N1C (centres undefined)	Pf growth 96h inconclusive, HCV inhibitor inconclusive
O=C(O)c1cccc(N2C(=O)/C(=C/c3ccc([N+](=O)[O-])cc3)C=C2c2ccccc2)c1	Pf growth 96h inconclusive, CHX counter 23, Shiga toxin inh 38
O=C(Nc1ncc(Cc2ccccc2Cl)s1)c1ccc([N+](=O)[O-])cc1	Pf growth 96h inconclusive, HCV inhibitor inconclusive
O=C(CCC(=O)Nc1nnc(C2CCCCC2)s1)Nc1ccccc1	none
COc1cc2nccc(Oc3ccc(NC(=O)Nc4ccc(F)cc4F)c(F)c3)c2cc1OC	none (no result: Pf growth 96h, HCMV inh, HCV inhibitor, Pf growth 48h)
Clc1ccc(C(c2ccccc2)N2CCNCC2)cc1 (centres undefined)	Pf growth 96h inconclusive, HCV inhibitor 11µM (no result: Pf growth 48h)
CC(=O)Nc1ccc(SC[C@H](CC(C)C)N2CCN(CCc3ccccc3)CCC2=O)cc1	Pf growth 96h 7.38µM, Pf growth 48h 9.28µM
Cc1cc(NC(=O)CC2Oc3ccccc3NC2=O)ccc1Br (centres undefined)	Pf growth 96h inconclusive
O=C(NN1C(=O)c2ccccc2NC1c1ccco1)c1ccc(Br)cc1 (centres undefined)	none
CCOc1ccc(/C=C2/SC(=O)NC2=S)cc1	Pf growth 96h inconclusive, HCMV inh inconclusive, CHX counter 34.9, Shiga toxin inh 46.0
COC(=O)c1ccc(N=CC2=C(O)CC(c3ccccc3)CC2=O)cc1 (centres undefined)	none
CC(C)C(C)NC(=O)CSc1nc2scc(-c3ccco3)c2c(=O)n1-c1ccccc1 (centres undefined)	HCMV inh -63, Pf growth 48h 12µM (no result: Pf growth 96h)
Cc1ccc(/C=C/C(=O)c2c(C)cc(C)[nH]c2=O)cc1	Pf growth 96h inconclusive, HCMV inh -98, HCV inhibitor inconclusive, Pf growth 48h inconclusive
N/C(=N\OC(=O)c1ccccc1Br)c1ccc([N+](=O)[O-])cc1	CHX counter 10.1, Shiga toxin inh 18.6
Cc1ccc(C(=O)COC(=O)Cc2ccccc2)cc1	CHX counter 46, Shiga toxin inh 77
CCOC(=O)c1ccccc1NC(=S)N1CCCCC1	Pf growth 96h 9.3µM
COc1cc(C(=O)Nc2ccc(S(=O)(=O)Nc3cc(C)on3)cc2)cc(OC)c1OC	none
Cc1ccccc1C(=O)O/N=C(\c1ccccc1)c1ccccn1	none
COc1ccc(Cn2c(C(=O)O)c(CNCc3ccc(C)o3)c3ccc(C)cc32)cc1	none (no result: Pf growth 96h, CHX counter, Shiga toxin inh, HCV inhibitor, Pf growth 48h)
Cc1ccc(NC(=O)/C(C#N)=C/c2cn(CC(=O)NCc3ccco3)c3ccccc23)cc1C	HCMV inh inconclusive
CC1CCc2c(sc3nc(C4CC4)nc(N4CCN(C(=O)c5ccco5)CC4)c23)C1 (centres undefined)	HCMV inh -86, HCV inhibitor 4.5µM (no result: Pf growth 96h, CHX counter, Shiga toxin inh, Pf growth 48h)
Cc1ccc(S(=O)(=O)N2CCC(C(=O)Nc3ccc(Oc4ccccc4)cc3)CC2)cc1	none (no result: Pf growth 96h, CHX counter, Shiga toxin inh, HCV inhibitor, Pf growth 48h)
CCc1nc(N2CCN(C(=O)c3ccco3)CC2)c2c3c(sc2n1)CCCC3	HCV inhibitor inconclusive, Pf growth 48h inconclusive
C=CCn1c(COc2ccccc2)nnc1SCc1ccc(C#N)cc1	Pf growth 96h 0.928µM
COc1cccc(CNc2nc3cc(-c4cccc(OC)c4)sc3c(=O)n2C)c1	none (no result: Pf growth 96h, CHX counter, Shiga toxin inh, HCV inhibitor, Pf growth 48h)
O=C(NCc1ccco1)c1csc2c1CCCCC2	CHX counter 22
COc1ccc(NC(=O)Cn2c(=O)n(CCC(=O)NCCc3ccc(OC)c(OC)c3)c(=O)c3ccccc32)cc1Cl	none (no result: Pf growth 96h, CHX counter, Shiga toxin inh, HCV inhibitor, Pf growth 48h)
O=C(Nc1cccc(O)c1)c1ccc([N+](=O)[O-])cc1Cl	HCMV inh inconclusive, CHX counter 31.7, Shiga toxin inh 60.9
COc1ccc(CN2CCN(c3ncnc4sc5c(c34)CCCC5)CC2)cc1F	HCMV inh -70 (no result: Pf growth 96h, CHX counter, Shiga toxin inh, HCV inhibitor, Pf growth 48h)
COc1ccc(NS(=O)(=O)c2cn(C)c(=O)n(C)c2=O)cc1	none
CCC(=O)Nc1cccc(NC(=S)NC(=O)c2ccccc2)c1	CHX counter 53.8, Shiga toxin inh 15.8
CCOC(=O)c1c(C(=O)OCC)c(C)n(CCc2ccccc2)c1C	Pf growth 96h 9.3µM, Pf growth 48h inconclusive
CC1CCCN(S(=O)(=O)c2ccc([N+](=O)[O-])cc2)C1 (centres undefined)	Pf growth 48h inconclusive
Cc1nc(NC(=O)CSc2nnnn2C)sc1C	CHX counter 40, Shiga toxin inh 71

Screening results from PubChem BioAssay.
